Laboratory results reported in PubChem BioAssay (NCATS).
Inconclusive results are not listed. The source made the active and inactive calls. Calls come from the whole dose curve; as a rule, active = well fitted curve in the direction sought with a large enough effect; inconclusive = small, poorly fitted or top-dose-only effect, or another doubt; inactive = no such curve, though single readings can be large; an effect the other way counts as inactive or inconclusive.

How the values were obtained:
[1] = system: Zika virus NS2B-NS3 protease; assay: Primary screen GU AMC qHTS for Zika virus inhibitors (AID 1347154);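 note: 0% = no-inhibitor control and -100% = no-enzyme control; nearly all actives have a fitted effect of over 70% in size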
Procedure, shortened: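 Unlinked Zika NS2B hydrophilic domain–NS3 protease complex at 25 nM in 10 mM Tris-HCl pH 8.0, 0.01% Tween 20, with an AMC peptide substrate. Fluorescence change (340/450 nm) over 15 min at room temperature, normalized to controls, fitted to 4-parameter Hill.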

[2] = system: Zika virus NS2B-NS3 protease (unlinked complex); assay: Primary screen GU Rhodamine qHTS for Zika virus inhibitors: Unlinked NS2B-NS3 protease assay (AID 1347159); note: % is set by controls: 0 for no effect and ±100 for the full control effect; nearly all actives have a fitted effect of over 60% in size
Procedure, shortened: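 A qHTS format was used, with compound concentrations ranging up to 114 microM. Each compound was preincubated with 25 nM NS2B-NS3 protease, and the substrate was then added at 1.5 microM. Curves were fitted with a 4-parameter Hill model.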

[3] = system: Zika virus NS2B-NS3 protease (linked construct); assay: Primary screen NINDS Rhodamine qHTS for Zika virus inhibitors (AID 1347160); note: nearly all actives have a fitted effect of over 55% in size
Procedure, shortened: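 Kinetic fluorescence (Ex 480 nm, Em 540 nm) over 15 min with 1.5 microM Rhodamine110 peptide and 25 nM linked protease.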

[4] = qHTS to identify inhibitors of the type 1 interferon - major histocompatibility complex class I in skeletal muscle: primary screen against the NCATS LOPAC collection (AID 1347405);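 note: lytic HiBiT luminescence reporting HLA-B protein level; % is set by controls: 0 for no effect and ±100 for the full control effect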
Procedure, shortened: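 CRISPR-engineered immortalized human myoblasts (C25cl48) with HiBiT fused to endogenous HLA-B*08:01, stimulated with 4 ng/ml IFN-beta. LOPAC compounds tested as a 7-point 1:4.3 titration (top 46 uM final), 24 h at 37 C; lytic HiBiT luminescence read.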

[5] = qHTS for inhibitors of adenylyl cyclases using a fission yeast platform: a pilot screen against the NCATS LOPAC library (AID 1347410);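 note: plate controls were DMSO vehicle for no effect and DPI positive control for full effect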
Procedure, shortened: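 Fission yeast qHTS: CHP2027 cells (AC9-GNAS-PDE4D2, fbp1-GFP), 5x10^6 cells/mL working density, EMM + His/Lys/Ura; LOPAC at up to 57 µM final; 18 h dark, 30C; GFP by laser cytometry. DPI positive control, DMSO vehicle.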

[6] = target: Protein phosphatase 1D (Homo sapiens) (UniProt O15297); assay: RapidFire Mass Spectrometry qHTS Assay for Modulators of WT P53-Induced Phosphatase 1 (WIP1) (AID 1347424);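 note: amount of dephosphorylated VEPPL-S-QETFS peptide product formed by WIP1; series mostly up to about 63 µM; plate controls were DMSO wells for no effect and GSK830371 inhibitor control at 10 µM for full effect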
Procedure, shortened: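 10 nM WIP1 preincubated with compounds 1 hr at room temperature in pH 7.5 Tris buffer with 30 mM MgCl2, 1 mM TCEP; 2 uM VEPPL-pS-QETFS phosphopeptide for 5 min, formic acid quench; dephosphorylated product quantified by RapidFire MS against labelled standard.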

[7] = target: Protein phosphatase 1D (Homo sapiens) (UniProt O15297); assay: Rhodamine-PBP qHTS Assay for Modulators of WT P53-Induced Phosphatase 1 (WIP1) (AID 1347425); note: % of control where 0% means no effect
Procedure, shortened: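 5 nM WIP1 + 10 uM Rh-PBP, 50 mM Tris pH 7.5, 30 mM MgCl2, 1 mM TCEP, 0.1 mM EGTA, BSA; cpds pinned, 1 hr RT; + 10 uM phosphopeptide; fluorescence 1-min reads x 11 min; delta = f1 - f0.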

[8] = Primary qHTS for inhibitors of La Crosse Virus (LACV) - induced cell death in SH-SY5Y cells (AID 1508616);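 note: top concentration of the series differs between compounds; 0% = infected DMSO wells and 100% = uninfected DMSO wells; higher means more rescue of cells from virus-induced death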
Procedure, shortened: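 SH-SY5Y cells (6000/well) plated 24 h, then given compounds by pin transfer and LACV at 0.01 MOI for 6 days at 37C. Viability measured by ATPLite luminescence, normalized to infected DMSO and uninfected DMSO.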

[9] = target: Lysine-specific demethylase 5B (Homo sapiens) (UniProt Q9UGL1); assay: Optimization screen for KDM5B Histone Demethylases FDH coupled qHTS against the LOPAC library (AID 1347166); note: 0% is about no effect
Procedure, shortened: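 KDM5BDeltaAP (200nM final) preincubated 10 min with compound, then 12.5uM H3K4Me3, 25uM a-ketoglutarate, ascorbate, Fe(II), NAD+ and FDH added; 50mM HEPES pH 7.5, 0.01% Tween-20. NADH fluorescence (340/450 nm) change over 30 min, room temperature.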

[10] = qHTS to identify inhibitors of the type 1 interferon - major histocompatibility complex class I in skeletal muscle: primary screen against the NCATS Pharmaceutical Collection (AID 1347407);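 note: luminescence of HiBiT knocked into endogenous HLA-B as interferon-induced MHC class I level; % is set by controls: 0 for no effect and ±100 for the full control effect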
Procedure, shortened: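 Luminescence from HiBiT-tagged endogenous HLA-B*08:01 served as the read-out of IFN-beta-induced MHC class I in CRISPR-engineered C25cl48 myoblasts. Cells received 4 ng/ml IFN-beta plus compound (high final 46 uM, […]) for 24 h.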

[11] = Validation qHTS assay for inhibitors of Activation Induced Cytidine Deaminase (AID): UDG Counterscreen signal (AID 1347427); note: 0% is about no effect
Procedure, shortened: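 Counterscreen read of UDG activity (2 U/mL, 4/3x) in the FRET deamination format with AID (1 uM, 4/3x), DJC20/DJC23 substrates (250 nM, 4x), 4 h at room temperature. NaOH stop, fluorescence at 560 ex/665 em.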

[12] = target: Single-stranded DNA cytosine deaminase (Homo sapiens) (UniProt Q9GZX7); assay: Validation qHTS assay for inhibitors of Activation Induced Cytidine Deaminase (AID): AID signal (AID 1347429); note: % is set by controls: 0 for no effect and ±100 for the full control effect
Procedure, shortened: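 FRET deamination assay: 1 uM AID (4/3x stock) with UDG, compound up to 114 uM, then 250 nM DJC20/DJC23 substrate (4x stock) for 4 hr at room temperature. NaOH added, 30 min; fluorescence read 540/590 nm.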

[13] = Vero cells viability qHTS for Zika virus inhibitors (AID 1347167); note: % is set by controls: 0 for no effect and ±100 for the full control effect
Procedure, shortened: (§1)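 Cells seeded at 2.5 x 10^5 cells/mL in DMEM with 4% FBS and attached overnight at 37 degrees C, then exposed to compound for 24 to 48 hours. Viability read as ATP content by CellTiter Glo luminescence.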

[14] = HepG2 cells viability qHTS for Zika virus inhibitors (AID 1347168); note: % is set by controls: 0 for no effect and ±100 for the full control effect
Procedure, shortened: as §1

[15] = Tertiary RLuc qRT-PCR qHTS assay for Zika virus inhibitors (AID 1347169); note: top concentration of the series differs between compounds; % is set by controls: 0 for no effect and ±100 for the full control effect; nearly all actives have a fitted effect of over 55% in size
Procedure, shortened: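 Vero, 1,000 cells/well, o/n 37 C; cpd pinned in DMSO; ZIKV-RLuc Cambodian, MOI 1-2, 48-72 h 37 C; live-cell RLuc substrate, lum read at 1-1.5 h.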

Chain of Lysine-specific demethylase 5B (Homo sapiens) (Q9UGL1 whole entry, looked up): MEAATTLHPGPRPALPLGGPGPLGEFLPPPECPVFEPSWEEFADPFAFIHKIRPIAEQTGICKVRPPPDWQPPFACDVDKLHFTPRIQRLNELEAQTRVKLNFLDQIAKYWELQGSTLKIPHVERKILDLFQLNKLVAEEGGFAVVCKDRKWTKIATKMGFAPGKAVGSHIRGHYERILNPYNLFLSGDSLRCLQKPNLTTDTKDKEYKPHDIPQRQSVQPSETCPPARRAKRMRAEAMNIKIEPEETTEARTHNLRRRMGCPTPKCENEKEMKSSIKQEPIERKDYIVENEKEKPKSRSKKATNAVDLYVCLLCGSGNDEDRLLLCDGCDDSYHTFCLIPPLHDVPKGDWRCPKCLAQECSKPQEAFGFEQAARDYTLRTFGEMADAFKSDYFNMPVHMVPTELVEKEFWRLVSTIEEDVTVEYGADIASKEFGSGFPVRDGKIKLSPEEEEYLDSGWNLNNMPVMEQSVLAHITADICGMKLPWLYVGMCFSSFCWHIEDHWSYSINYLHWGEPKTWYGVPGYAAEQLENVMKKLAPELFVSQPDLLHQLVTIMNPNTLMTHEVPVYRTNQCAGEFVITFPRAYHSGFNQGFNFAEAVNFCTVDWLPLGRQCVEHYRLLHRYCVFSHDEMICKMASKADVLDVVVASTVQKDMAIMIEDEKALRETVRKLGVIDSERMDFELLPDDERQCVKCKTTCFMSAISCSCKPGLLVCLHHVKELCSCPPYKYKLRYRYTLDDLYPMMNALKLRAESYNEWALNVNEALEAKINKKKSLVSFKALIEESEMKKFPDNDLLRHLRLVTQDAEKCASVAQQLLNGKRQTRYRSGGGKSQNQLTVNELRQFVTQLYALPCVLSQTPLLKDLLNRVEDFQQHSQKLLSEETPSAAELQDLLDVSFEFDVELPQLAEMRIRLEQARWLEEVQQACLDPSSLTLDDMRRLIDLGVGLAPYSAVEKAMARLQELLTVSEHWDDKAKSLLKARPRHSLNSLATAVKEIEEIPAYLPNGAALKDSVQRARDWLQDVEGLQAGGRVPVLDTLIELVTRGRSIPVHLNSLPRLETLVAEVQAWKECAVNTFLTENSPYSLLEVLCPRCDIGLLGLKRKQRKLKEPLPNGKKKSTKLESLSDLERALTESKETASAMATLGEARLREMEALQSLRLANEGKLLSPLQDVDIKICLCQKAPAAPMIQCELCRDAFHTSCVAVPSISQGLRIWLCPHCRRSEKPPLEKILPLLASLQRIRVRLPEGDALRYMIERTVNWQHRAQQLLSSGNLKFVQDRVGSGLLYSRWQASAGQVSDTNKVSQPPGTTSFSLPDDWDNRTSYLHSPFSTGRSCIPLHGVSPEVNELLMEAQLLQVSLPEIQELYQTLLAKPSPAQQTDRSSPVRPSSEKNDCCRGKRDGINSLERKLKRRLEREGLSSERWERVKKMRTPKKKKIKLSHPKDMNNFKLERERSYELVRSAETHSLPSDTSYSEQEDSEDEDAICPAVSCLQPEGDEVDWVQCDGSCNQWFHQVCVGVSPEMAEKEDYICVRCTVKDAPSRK
Chain of Single-stranded DNA cytosine deaminase (Homo sapiens) (Q9GZX7 whole entry, looked up): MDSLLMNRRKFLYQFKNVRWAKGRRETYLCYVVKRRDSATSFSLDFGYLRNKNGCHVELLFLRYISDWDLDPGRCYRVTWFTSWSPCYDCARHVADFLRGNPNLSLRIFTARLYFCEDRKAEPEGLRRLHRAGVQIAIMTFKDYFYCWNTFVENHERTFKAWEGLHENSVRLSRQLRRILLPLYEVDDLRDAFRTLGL
Chain of Protein phosphatase 1D (Homo sapiens) (O15297 whole entry, looked up): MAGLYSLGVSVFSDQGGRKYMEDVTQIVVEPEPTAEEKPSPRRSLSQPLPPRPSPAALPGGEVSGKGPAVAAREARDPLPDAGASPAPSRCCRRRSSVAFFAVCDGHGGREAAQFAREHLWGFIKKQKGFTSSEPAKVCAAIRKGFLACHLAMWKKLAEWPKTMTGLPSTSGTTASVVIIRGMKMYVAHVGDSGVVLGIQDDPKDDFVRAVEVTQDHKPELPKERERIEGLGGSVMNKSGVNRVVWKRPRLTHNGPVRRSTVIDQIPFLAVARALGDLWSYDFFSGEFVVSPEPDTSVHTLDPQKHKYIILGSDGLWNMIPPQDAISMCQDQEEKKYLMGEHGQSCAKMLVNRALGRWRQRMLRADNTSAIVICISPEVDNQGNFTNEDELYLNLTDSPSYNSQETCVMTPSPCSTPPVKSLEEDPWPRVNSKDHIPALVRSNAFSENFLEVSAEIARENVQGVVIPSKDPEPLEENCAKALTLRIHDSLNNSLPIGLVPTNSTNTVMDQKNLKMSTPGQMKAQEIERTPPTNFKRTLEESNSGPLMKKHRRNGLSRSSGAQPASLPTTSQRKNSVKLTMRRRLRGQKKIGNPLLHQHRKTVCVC

CN1CCC[C@@H]1Cc1c[nH]c2ccc(CCS(=O)(=O)c3ccccc3)cc12
inactive: Potency [1] | Potency [2] | Potency [3] | Potency [4] | outcome [5] | outcome [6] | outcome [7] | outcome [8]

CCN(CC)CCOC(=O)C1(C2CCCCC2)CCCCC1
inactive: Potency [1] | outcome [9] | Potency [4] | Potency [10] | outcome [5] | outcome [6] | outcome [7] | Potency [11] | Potency [12] | outcome [8]

CN(C)CC[C@@H](c1ccc(Cl)cc1)c1ccccn1
inactive: Potency [1] | outcome [9] | Potency [4] | Potency [10] | outcome [5] | outcome [6] | outcome [7] | Potency [11] | Potency [12] | outcome [8]

CCCCc1ncc(/C=C(\Cc2cccs2)C(=O)O)n1Cc1ccc(C(=O)O)cc1
inactive: Potency [1] | Potency [2] | Potency [3] | Potency [4] | Potency [10] | outcome [5] | outcome [6] | outcome [7] | outcome [8]

O=c1[nH]cnc2c1ncn2[C@@H]1O[C@H](CO)[C@@H](O)[C@H]1O
inactive: Potency [1] | Potency [2] | Potency [3] | outcome [6] | outcome [7] | outcome [8]

CC(C)(C(=O)O)c1ccc(C(O)CCCN2CCC(C(O)(c3ccccc3)c3ccccc3)CC2)cc1 (stereo not given)
inactive: Potency [1] | Potency [2] | Potency [3] | outcome [9] | Potency [4] | Potency [10] | outcome [5] | outcome [6] | outcome [7]

Cc1cccc(Nc2cc(Cl)nc(SCC(=O)O)n2)c1C
inactive: Potency [1] | Potency [2] | Potency [10] | outcome [6] | outcome [7]

NC(N)=NCCC[C@H](N)C(=O)O
inactive: Potency [1] | outcome [9] | Potency [4] | activity change, negative = inhibition [10] -4.76% [at 3.83 µM] | outcome [5] | activity change, negative = inhibition [6] -3.57% [at 6.17 µM] | activity change, negative = inhibition [7] -0.0772% [at 4.81 µM] | Potency [11] | Potency [12] | outcome [8]

Nc1cc(=O)[nH]c(N)n1
inactive: Potency [1] | outcome [9] | Potency [4] | Potency [10] | outcome [5] | outcome [6] | outcome [7] | Potency [11] | Potency [12]

C[C@H](NC(CCc1ccccc1)C(=O)O)C(=O)N1CCC[C@H]1C(=O)O (stereo not given in full)
inactive: Potency [1] | Potency [4] | outcome [5] | outcome [7] | outcome [8]

O=C1NC(=O)[C@@]2(CCOc3ccc(F)cc32)N1
inactive: Potency [1] | Potency [4] | Potency [10] | outcome [5] | outcome [6] | outcome [7]

CN(C)CCC=C1c2ccccc2CCc2ccccc21
inactive: Potency [1] | outcome [9] | Potency [4] | Potency [10] | outcome [5] | outcome [7] | Potency [11] | Potency [12] | outcome [8]

CC(=O)c1ccc2c(c1)N(CCCN(C)C)c1ccccc1S2
inactive: Potency [1] | Potency [4] | outcome [5] | outcome [6] | outcome [7] | outcome [8]

O=C(O)c1ccccc1-c1ccc(C(F)(F)F)cc1
inactive: Potency [1] | Potency [10] | outcome [6] | outcome [7]

CC(CN(C)C)CN1c2ccccc2CCc2ccccc21 (stereo not given)
inactive: Potency [1] | outcome [9] | Potency [4] | Potency [10] | outcome [5] | outcome [7] | Potency [11] | Potency [12] | outcome [8]

CCCn1cnc2c1c(=O)n(CCCCC(C)=O)c(=O)n2C
inactive: Potency [1] | outcome [9] | Potency [4] | Potency [10] | outcome [5] | outcome [6] | outcome [7] | Potency [11] | Potency [12] | outcome [8]

N[C@H](C(=O)O)c1ccc(O)cc1
inactive: Potency [1] | Potency [13] | outcome [14] | Potency [15] | Potency [10] | outcome [6] | outcome [7]

CCCCCCCCCCCCCCCC(=O)NCCO
inactive: Potency [1] | outcome [9] | Potency [10] | outcome [6] | outcome [7] | Potency [11] | Potency [12] | outcome [8]

CSc1ccc2c(c1)N(CCC1CCCCN1C)c1ccccc1S2 (stereo not given)
inactive: Potency [1] | outcome [9] | outcome [5] | outcome [7] | Potency [11] | Potency [12] | outcome [8]

C#CCN(C)Cc1ccccc1
inactive: Potency [1] | outcome [9] | Potency [4] | Potency [10] | outcome [5] | outcome [7] | Potency [11] | Potency [12] | outcome [8]

COC(=O)C1=C(C)NC(C)=C(C(=O)OC)C1c1ccccc1[N+](=O)[O-]
inactive: Potency [1] | Potency [10] | outcome [5] | outcome [6] | outcome [7] | Potency [11] | Potency [12] | outcome [8]

OCCN1CCN(CCCN2c3ccccc3Sc3ccc(Cl)cc32)CC1
inactive: Potency [1] | outcome [9] | Potency [10] | outcome [5] | outcome [6] | outcome [7] | Potency [11] | Potency [12] | outcome [8]

CN(C)CCOC(C)(c1ccccc1)c1ccccn1 (stereo not given)
inactive: Potency [1] | outcome [9] | Potency [4] | outcome [5] | outcome [6] | outcome [7] | Potency [11] | Potency [12] | outcome [8]

CSc1ccc2c(c1)C(N1CCN(C)CC1)Cc1ccccc1S2 (stereo not given)
inactive: Potency [1] | outcome [9] | outcome [5] | outcome [6] | outcome [7] | Potency [11] | Potency [12] | outcome [8]
